# Screening data deposited in PubChem BioAssay by National Center for Advancing Translational Sciences (NCATS).
# Only some compounds are listed: those with a hit (about 1.3% of all), similar ones and a draw of the others.
# WRN helicase inh-1: qHTS for Inhibitors of WRN Helicase; Bifunctional 3'-5' exonuclease/ATP-dependent helicase WRN (Homo sapiens), Q14191; WRN helicase unwinding, fluorescent forked duplex, kinetic; Potency, µM (titrated, usually from 114 µM), for the others: at the highest dose activity change, negative = inhibition, hits mostly inhibitors; actives 0.46% (n = 360,000); AID 651768, 2012; further: potency means the concentration at half of the fitted maximal effect; on the % scale 0 is the no-effect control and ±100 the full control effect; nearly all actives have a fitted effect of over 55% in size
#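 Primary qHTS, 1536-well format. 20 nM WRN + compound, 15 min RT; start with 100 nM forked fluorophore/quencher duplex, 2 mM ATP (final); kinetic read ex 525/em 598 nm.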
# Tb PGK inh: qHTS Assay to Find Inhibitors of Phosphoglycerate Kinase. Phosphoglycerate kinase, glycosomal (Trypanosoma brucei brucei), P07378. actives 0.043% (n = 380,000). Potency, µM (highest dose often 57.5 µM), for inactives: at the top dose activity change, negative = inhibition, most hits filed as inhibitors. PGK/GAPDH coupled, Kinase-Glo luminescence, 60 min; further: potency means the concentration at half of the fitted maximal effect; on the % scale 0 is the no-effect control and ±100 the full control effect; nearly all actives have a fitted effect of over 60% in size
# Target sequence (P07378 whole entry, looked up): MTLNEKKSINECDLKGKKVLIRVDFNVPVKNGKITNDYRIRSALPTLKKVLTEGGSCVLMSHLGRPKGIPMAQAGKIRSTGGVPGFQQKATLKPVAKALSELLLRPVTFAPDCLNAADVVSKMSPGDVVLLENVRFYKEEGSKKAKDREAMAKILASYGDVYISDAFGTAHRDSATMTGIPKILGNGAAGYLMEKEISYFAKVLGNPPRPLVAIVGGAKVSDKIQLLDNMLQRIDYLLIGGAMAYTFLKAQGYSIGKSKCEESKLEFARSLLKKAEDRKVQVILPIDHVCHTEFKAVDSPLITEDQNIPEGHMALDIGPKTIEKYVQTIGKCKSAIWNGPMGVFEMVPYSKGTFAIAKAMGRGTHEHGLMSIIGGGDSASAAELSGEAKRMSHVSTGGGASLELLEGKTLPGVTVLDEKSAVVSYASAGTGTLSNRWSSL
#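 Luminescent ATP detection (Kinase-Glo Plus) follows a 60-minute room-temperature incubation, with wells lacking PGK as controls. Buffer: 100 mM TEA (pH 7.6), 5 mM MgCl2, 0.01% Tween-20. Coupling enzyme GAPDH (100 nM final) supplies unstable 1,3-BPG in-well.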
# Pin1 inhibitor: qHTS Assay to Find Inhibitors of Pin1 | Peptidyl-prolyl cis-trans isomerase NIMA-interacting 1 (Homo sapiens), Q13526 | Pin1 FP peptide displacement, HiFluor488, 10 min | Potency, µM (highest dose often 115 µM), for the others: at the highest dose activity, negative = inhibition, most hits filed as inhibitors | actives 0.009% (n = 390,000); active means well fitted inhibition curve with a large enough effect in the polarisation, with a control signal flat, not every such curve was filed as active; inconclusive means small, poorly fitted or top-dose-only effect, or effect the other way, or a change in a side signal; inactive means no such curve, though single readings can be large or run the other way; the % refers to the polarisation; further: potency means the concentration at half of the fitted maximal effect; on the % scale 0 is the no-effect control and ±100 the full control effect
# Glioma ERSR ind: qHTS for Inducers of the Endoplasmic Reticulum Stress Response (ERSR) in Human Glioma: qHTS; U87-MG GRP78 promoter luciferase reporter, 16 h; Potency, µM, for inactives: at the top dose activation, actives largely listed as activators; actives 0.02% (n = 420,000); AID 602332, 2012; further: potency means the concentration at half of the fitted maximal effect; series mostly up to about 76 µM; % of control where 0% means no effect; nearly all actives have a fitted effect of over 35% in size
#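 ERSR induction read as luciferase luminescence (Bright-Glo, 10 min at room temperature) in stably transfected human U87-MG glioma cells exposed to compounds for 16 h, using GRP78 as sensor.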
# FEN1 inhibitor: qHTS Assay for the Inhibitors of Human Flap endonuclease 1 (FEN1); P39748; Recombinant FEN1 flap cleavage, fluorescence, 15 min; Potency, µM (series often up to 114 µM), for inactives: top-dose activity change, negative = inhibition, hits mostly inhibitors; actives 0.35% (n = 390,000); AID 588795, 2011; further: potency means the concentration at half of the fitted maximal effect; on the % scale 0 is the no-effect control and ±100 the full control effect; nearly all actives have a fitted effect of over 65% in size
#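 Enzyme 10 nM, 15 min RT preincubation with compound; start with substrate 50 nM final; reads at 0 and 15 min; qHTS titration, four-parameter Hill fit.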
# PI5P4Ka inh: qHTS for Inhibitors of phosphatidylinositol 5-phosphate 4-kinase (PI5P4K); Phosphatidylinositol 5-phosphate 4-kinase type-2 alpha (Homo sapiens), P48426; PI5P4Kalpha enzyme, ADP-Glo luminescence, 60 min; hits give low values; max response, %; actives 1.2% (n = 330,000); active means max response of -50% or lower; inconclusive means between -30% and -50%; inactive means -30% or higher; further: value at the top dose of about 77 µM; on the % scale 0 is the no-effect control and ±100 the full control effect
# Target sequence (P48426 whole entry, looked up): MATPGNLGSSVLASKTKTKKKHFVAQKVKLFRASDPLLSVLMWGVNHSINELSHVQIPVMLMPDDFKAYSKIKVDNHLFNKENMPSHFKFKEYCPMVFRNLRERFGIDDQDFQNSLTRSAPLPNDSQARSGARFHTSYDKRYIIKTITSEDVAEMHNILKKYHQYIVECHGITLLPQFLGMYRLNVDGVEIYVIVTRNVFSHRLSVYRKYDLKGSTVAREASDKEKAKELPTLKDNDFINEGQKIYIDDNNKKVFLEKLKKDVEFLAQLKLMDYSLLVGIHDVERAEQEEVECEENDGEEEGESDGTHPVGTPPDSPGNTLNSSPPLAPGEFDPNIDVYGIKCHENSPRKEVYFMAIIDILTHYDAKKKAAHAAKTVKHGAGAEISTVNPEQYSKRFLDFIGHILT
#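 Luminescence from ADP-Glo served as readout of PI5P4Kalpha activity in a qHTS format. Reaction: enzyme, substrate, compound, ATP at 5 microM final, 60 min at RT.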
# WRN helicase inh-2: qHTS for Inhibitors of WRN Helicase: Confirmatory Assay for Cherry-picked Compounds; actives 63% (n = 610); shares compounds with WRN helicase inh-1; AID 720497, 2013; Potency, µM (doses to about 57.1 µM), inactives show at the highest dose activity, negative = inhibition, hits mostly inhibitors; WRN helicase DNA unwinding, fluorescence kinetic; further: potency means the concentration at half of the fitted maximal effect; nearly all actives have a fitted effect of over 65% in size
# TO displacement: qHTS for Inhibitors of WRN Helicase: Thiazole Orange DNA Binding Counterscreen; shares compounds with WRN helicase inh-1; thiazole orange DNA binding displacement, fluorescence; AID 720499, 2013; actives 10% (n = 610); Potency, µM (doses to about 57.1 µM), for inactives: at the highest dose activity change, negative = inhibition, usual class: inhibitors;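 further: drop in dye fluorescence marks compound binding to DNA; potency means the concentration at half of the fitted maximal effect; on the % scale 0 is the no-effect control and ±100 the full control effect; nearly all actives have a fitted effect of over 60% in size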
# BLM helicase inh: qHTS for Inhibitors of WRN Helicase: BLM Helicase Counterscreen for WRN Inhibitors; shares compounds with WRN helicase inh-1; Recombinant BLM helicase DNA unwinding, red fluorescence; Potency, µM (titrated, usually from 57.1 µM), inactives show top-dose activity change, negative = inhibition, actives largely listed as inhibitors; actives 60% (n = 610); AID 720503, 2013; further: potency means the concentration at half of the fitted maximal effect; nearly all actives have a fitted effect of over 60% in size
# Numbers without * were called inactive; i = inactive; ? = inconclusive; nt = no result shown; [ ] = another dose, or the depositor's remark. Unless noted, the call rests on the fitted dose curve; in most records, active means well fitted curve in the direction sought with a large enough effect; inconclusive means small, poorly fitted or top-dose-only effect, or another doubt; inactive means no such curve, though single readings can be large; an effect the other way counts as inactive or inconclusive.
SMILES,WRN helicase inh-1,Tb PGK inh,Pin1 inhibitor,Glioma ERSR ind,FEN1 inhibitor,PI5P4Ka inh,WRN helicase inh-2,TO displacement,BLM helicase inh
CC[n+]1c(/C=C/C=C2/N(C)c3ccccc3C2(C)C)sc2ccccc21,nt,nt,nt,-14.7%,nt,nt,nt,nt,nt
Cc1cc(O)c(Oc2cc(C)cc(O)c2O)c(O)c1,28.2µM*,-15.0%,4.3%,4.3%,50.1µM*,?,19.2µM*,-6.6%,21.5µM*
O=C(/C=C/c1cccs1)Nc1scc(-c2ccccc2)c1C(=O)O,31.6µM*,?,?,-12.9%,?,?,?,-15.9%,21.5µM*
O=C1C(=Cc2cn(-c3ccccc3)nc2-c2ccc(OCc3ccccc3)cc2)SC(=S)N1CCS(=O)(=O)O,25.1µM*,nt,nt,-4.7%,nt,-65.1*,10.8µM*,-29.1%,6.81µM*
COc1cc(/C=N/NC(=O)c2cc(O)cc(O)c2)ccc1OC(=O)c1ccccc1,28.2µM*,12.6µM*,?,-1.1%,50.1µM*,-91.7*,19.2µM*,?,7.64µM*
CCOc1ccc(/C=c2\sc3nc(-c4ccco4)nn3c2=O)cc1OCC,?,-13.1%,?,-5.0%,0.8%,-18.0,nt,nt,nt
COc1ccc(CN(C#N)c2nc(SC)nc(N(C)C)n2)cc1,100µM*,-1.1%,-0.4%,-3.5%,?,14.4,-6.9%,-9.0%,-9.1%
CC(C)(C)n1ncc2c(=O)n(Cc3ccc(SC(F)(F)F)cc3)cnc21,nt,nt,nt,-2.8%,-0.3%,nt,nt,nt,nt
O=C(Nc1nc(-c2ccccc2)cs1)c1ccco1,-0.6%,-2.3%,-5.0%,7.9%,-12.4%,3.0,nt,nt,nt
O=c1c(-c2ccccc2)c[nH]n1-c1cccc([N+](=O)[O-])c1,-0.7%,-11.3%,-2.8%,-1.2%,1.4%,-5.3,nt,nt,nt
NS(=O)(=O)c1ccc(-c2ccc(C=C3C(=O)c4ccccc4C3=O)o2)cc1,-5.8%,-9.9%,-0.1%,-2.8%,7.0%,1.2,nt,nt,nt
O=C(CCCN1C(=O)/C(=C/c2ccccc2)SC1=S)Nc1ccc(C(=O)O)c(O)c1,-0.7%,i,-19.7%,10.0%,-5.6%,-25.6,nt,nt,nt
CC(=O)Nc1ccc2c(c1)C(=O)c1ccccc1C2=O,-15.8%,-1.7%,0.5%,-2.8%,-13.7%,2.2,nt,nt,nt
C#CCOCCOCCOCCNc1nc(N2CCN(C(=O)CCCCCCCCCCNC(=O)[C@H](CCCCN)n3cc(C)nn3)CC2)nc(N2CCN(C(=O)CCCCCCCCCCNC(=O)[C@@H]([C@H](C)O)n3cc(C)nn3)CC2)n1,-8.5%,4.7%,1.2%,-2.8%,?,?,nt,nt,nt
Cc1cccc(C(=O)NCc2nc(-c3ccccc3NC(=O)C3CCCO3)oc2C)c1 (stereo not given),nt,nt,nt,-4.0%,nt,nt,nt,nt,nt
ClC(Cl)(c1nnnn1-c1ccccc1)c1nnnn1-c1ccccc1,6.31µM*,-5.2%,-6.6%,-14.0%,50.1µM*,?,?,1.9%,?
COc1ccc(OC)c(/C=N/c2oc(-c3ccco3)c(-c3ccco3)c2C#N)c1,?,-20.3%,?,-3.1%,-12.6%,-78.8*,21.5µM*,?,6.81µM*
CN1CCN(/C=C2\SC(=S)NC2=O)CC1,0.9%,-9.8%,0.5%,-7.4%,-1.4%,-11.5,nt,nt,nt
CC1=C(C(=O)OCc2ccccc2)C(c2cccc(Cl)c2Cl)NC(=O)N1CCCCCC(=O)O (stereo not given),-5.8%,8.1%,-2.7%,3.0%,15.6%,-2.6,nt,nt,nt
O=C1c2cc(O)c(O)cc2OC(c2ccc(O)c(O)c2)C1O (stereo not given),?,-24.4%,-0.8%,0.0%,31.6µM*,?,13.6µM*,-14.3%,?
O=C(O)/C=C/C(=O)c1ccc2c(c1)CCc1ccccc1-2,1.5µM*,-3.6%,11.3%,-13.1%,?,?,?,-9.6%,19.2µM*
O=C(N/N=C/c1coc2ccccc2c1=O)c1ccccc1,-24.1%,6.5%,3.9%,-1.8%,-8.1%,?,nt,nt,nt
Cc1ccc(C)n1/N=C1/NC(=O)CS1,15.8µM*,?,?,-5.9%,31.6µM*,-52.0*,24.1µM*,-9.5%,5.41µM*
N=C1S/C(=C\c2ccc(-c3cccc(Cl)c3)o2)C(=O)N1c1nccs1,44.7µM*,-3.7%,13.7%,-2.1%,?,-63.2*,21.5µM*,17.1µM*,7.64µM*
COC(c1ccc2c(c1)CN(C(=O)Cn1nc(C)c3ccccc3c1=O)CCO2)C1CCCCC1 (stereo not given),nt,nt,nt,-1.7%,nt,nt,nt,nt,nt
SMILES,WRN helicase inh-1,Tb PGK inh,Pin1 inhibitor,Glioma ERSR ind,FEN1 inhibitor,PI5P4Ka inh,WRN helicase inh-2,TO displacement,BLM helicase inh
CC(=O)OCCCNc1cc(Sc2ccc(C)cc2)c2nonc2c1[N+](=O)[O-],39.8µM*,i,-18.1%,-0.2%,-119.6%,-2.7,-20.6%,-8.6%,-14.9%
O=C(O)c1cccc(N2C(=O)c3cccc4cccc(c34)C2=O)c1,-22.0%,-2.6%,-1.7%,-3.4%,-4.2%,-0.7,nt,nt,nt
CCOC(=O)C1=C(C)N=c2sc(=Cc3ccc(OCC(=O)O)cc3)c(=O)n2C1c1ccc(Cl)cc1 (stereo not given),?,nt,nt,2.1%,nt,?,7.64µM*,357.0%,3.41µM*
O=C(CCCN1C(=O)/C(=C\c2ccco2)SC1=S)Nc1ccc(O)cc1C(=O)O,15.8µM*,?,?,-7.9%,50.1µM*,?,7.64µM*,?,21.5µM*
Oc1c(C(c2ccccn2)N2CCCCC2)cc(Cl)c2cccnc12 (stereo not given),0.9%[11.6 µM],i,-8.4%,-7.3%,?,-25.4,nt,nt,nt
CC(C)C1C(C#N)=C(N)SC(N)=C1C#N,-3.9%,-6.9%,-4.0%,0.5%,-5.6%,-9.4,nt,nt,nt
Cn1cnc([N+](=O)[O-])c1S(=O)(=O)c1ccc(Cl)cc1,?,12.9%,-6.7%,-16.3%,-8.8%,-1.0,-19.3%,-4.7%,-16.4%
COc1cccc(/C=C2/CCC(CN(C)C)C2=O)c1 (stereo not given),12.6µM*,-2.3%,4.0%,-12.5%,1.2%,-15.2,-25.6%,-13.8%,?
